Results filed as inconclusive are left out. Calls come from the whole dose curve; as a rule, active = well fitted activation curve with a large enough effect; inconclusive = small, poorly fitted or top-dose-only effect; inactive = no such curve, though single readings can be large or run the other way.
Target: Rap guanine nucleotide exchange factor 3 (Homo sapiens) (UniProt O95398)
Assay: Confirmatory qHTS for agonist of cAMP-regulated guanine nucleotide exchange factor 3 (EPAC1) (AID 1645881);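 note: EPAC1 catalysed release of BODIPY-GDP from Rap1B seen as fluorescence loss; 100% = effect of cAMP agonist control; nearly all actives have a fitted effect of over 75% in size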
Conditions: EPAC1 Rap1B BODIPY-GDP exchange fluorescence; series mostly up to 154 µM; activation: at the top concentration

Chain of Rap guanine nucleotide exchange factor 3 (Homo sapiens) (O95398 whole entry, looked up): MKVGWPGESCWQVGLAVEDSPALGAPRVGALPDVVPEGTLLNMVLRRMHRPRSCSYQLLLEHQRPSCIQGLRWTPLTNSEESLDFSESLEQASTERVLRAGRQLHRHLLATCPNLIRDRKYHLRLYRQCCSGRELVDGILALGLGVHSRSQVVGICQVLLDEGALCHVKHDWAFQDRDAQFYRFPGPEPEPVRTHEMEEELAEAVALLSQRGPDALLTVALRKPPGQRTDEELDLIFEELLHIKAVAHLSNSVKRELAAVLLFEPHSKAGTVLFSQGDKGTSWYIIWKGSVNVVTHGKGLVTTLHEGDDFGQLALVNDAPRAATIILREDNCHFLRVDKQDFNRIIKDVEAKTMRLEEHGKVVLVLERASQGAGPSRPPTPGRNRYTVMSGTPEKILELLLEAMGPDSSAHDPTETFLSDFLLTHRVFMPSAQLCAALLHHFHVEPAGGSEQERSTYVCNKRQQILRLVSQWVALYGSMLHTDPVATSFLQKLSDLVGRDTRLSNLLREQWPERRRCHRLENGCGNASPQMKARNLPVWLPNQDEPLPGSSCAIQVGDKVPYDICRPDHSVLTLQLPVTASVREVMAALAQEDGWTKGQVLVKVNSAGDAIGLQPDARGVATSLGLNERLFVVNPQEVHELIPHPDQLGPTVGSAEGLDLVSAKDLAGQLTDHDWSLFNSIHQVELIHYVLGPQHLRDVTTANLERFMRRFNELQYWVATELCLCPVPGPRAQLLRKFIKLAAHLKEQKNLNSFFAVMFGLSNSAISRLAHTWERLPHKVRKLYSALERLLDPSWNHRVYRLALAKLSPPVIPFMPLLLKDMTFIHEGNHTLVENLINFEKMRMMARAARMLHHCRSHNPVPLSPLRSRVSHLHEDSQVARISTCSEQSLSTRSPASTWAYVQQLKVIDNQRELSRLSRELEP

activation, inactive:
O=C(NC1(O)C(=O)c2ccccc2C1=O)c1ccccc1 2.09%, CCOC(=O)C1=CCN(S(=O)(=O)c2ccccc2C)C1c1ccc(Cl)c(Cl)c1 (centres undefined) 21.2%, CCCCC[C@@H](C)N1C[C@H](COCc2ccccc2)Oc2cc(N3CC[C@@H](O)C3)ccc2S1(=O)=O -27.5%, CN(C)c1ncc2ncc(=O)n(Cc3cccs3)c2n1 8.49%, Cc1ccc(CN(Cc2ccco2)C(=O)c2ccccc2Br)o1 15.7%, COC(=O)c1ccc2nc(-c3ccc(OC)c(OC)c3)c(Cc3ccccc3)n2c1 9.14%, COc1ccc(C2CC(=O)c3c(O)cc(O)cc3O2)c(CC=C(C)C)c1OC (centres undefined) 14.7%, CCOc1ccccc1CNC(=O)Cn1nc(C)c2c(C)n(-c3ccc(C)cc3)nc2c1=O -16.4%, O=C(c1cc(C(F)(F)F)cc(C(F)(F)F)c1)N1CCC2(CCCN(c3ncccn3)C2)CC1 -5.81%, Nc1nc(N)c(-c2cccc(C(F)(F)F)c2)c(Cc2cccc(C(F)(F)F)c2)n1 -8.23%, Cc1cccc(NC(=O)CNC(=O)CCc2nc3sc4c(c3c(=O)[nH]2)CCCC4)c1C 7.63%, Cc1ccc(S(=O)(=O)Oc2cccc(/C=N/Nc3ccc(C(=O)O)cc3)c2)cc1 -7.46%, COC(=O)[C@@]1(C)CCC[C@@]2(C)c3ccc(O)c(C(C)C)c3CCC21 (some centres undefined) 6.28%, COc1ccc(-c2nc3ccccc3nc2-c2ccccc2)cc1 9.64%, CC(=O)NC(c1ccccc1)c1c(O)ccc2ccccc12 (centres undefined) 4.94%, CCCCC[C@H](C)N1C[C@@H](COCc2ccccc2)Oc2cc(N3CC[C@H](O)C3)ccc2S1(=O)=O -20.6%, COCOCCn1cc(CN2CCS(=O)(=O)N(Cc3ccc(-c4ccc(F)cc4)cc3)C(CC(C)C)C2=O)nn1 (centres undefined) -7.96%, CCO[C@H]1OC(C(=O)NCc2ccccc2)=C[C@@H](c2ccc(C(F)(F)F)cc2)[C@@H]1CCCO -3.56%, Cc1ccc(SCc2cc(=O)c3c(=O)n(-c4ccccc4)[nH]c3[nH]2)cc1 5.71%, CC(C)(C)c1ccc(S(=O)(=O)NC(=O)C2(C)CCN2C(=O)Cc2ccc(-c3ccccc3)cc2)cc1 (centres undefined) -17.3%, Cc1cc(NS(=O)(=O)c2ccc(NC(=S)NC(=O)/C=C/c3ccccc3)cc2)no1 -2.55%, Cc1cccc(N2CC(C(=O)Nc3nnc(SCC(=O)NCC4CCCO4)s3)CC2=O)c1 (centres undefined) 3.47%, Cc1cc(NC2=CC(=O)C(=O)c3ccccc32)no1 -1.91%, CCC(C)n1c(SCC(=O)Nc2ccc3[nH]c(=O)[nH]c3c2)nc2ccccc2c1=O (centres undefined) 8.53%, O=C(Nc1ccccc1N1CCCCC1)c1cnccn1 19.1%, CC(C)=CCc1c2c(c3occ(-c4ccc(O)cc4)c(=O)c3c1O)C=CC(C)(C)O2 -37%, COCC(=O)Oc1c(Sc2ccccc2[N+](=O)[O-])c(C)nn1C(C)(C)C 6.5%, O=C(O)c1ccc(N=N/C(=N\Nc2ccc(C(=O)O)cc2)c2ccccc2)cc1 -11.1%, O=c1c(O)c(-c2ccccc2)oc2ccc3occc3c12 0.457%, O=C(O)c1cc(NN=Nc2cccc([N+](=O)[O-])c2)cc([N+](=O)[O-])c1 -10.6%, CC(C)NC(=O)c1sc2nc(-c3cccs3)cc(-c3cccs3)c2c1N 13.1%, O=C(CSc1nccn1Cc1ccc(Cl)cc1)Nc1ccc2c(c1)OCO2 -0.529%, Cc1occc1C(=O)N/N=C/C1=C(N2CCOCC2)C(=C/c2ccc(Cl)cc2Cl)/CC1 -32%, COc1cccc(C(=O)/C=C/c2ccc(OCC#N)c(OC)c2)c1 11.6%, CC1(C(=O)NS(=O)(=O)c2ccc3ccccc3c2)CCN1C(=O)Cc1ccc(-c2ccccc2)cc1 (centres undefined) -12.4%, CC(C)n1c(CNC(=O)c2ccccc2F)nnc1SCC(=O)NC1CCCCC1 14.5%, Cc1cc2c(cc1C)C(c1ccccc1OC(C)C)CC(=O)N2 (centres undefined) 1.73%, CCc1noc(C)c1C(=O)Nc1nc2c(C)cc(C)cc2s1 -0.162%, CCOc1ccc2nc3cc(N=Nc4ccc(N)nc4N)ccc3c(N)c2c1 25.7%

Source: PubChem BioAssay (NCATS)
